Source: PubChem BioAssay AID540298 (Southern Research Specialized Biocontainment Screening …, 2011)
Potency and affinity values are given separately. The source made the active and inactive calls. The rule behind the calls is not given here.

Assay: Vero E6 cell cytotoxicity, dose response, cytotoxicity control (AID 540298)
Details: Vero E6 cells viability; series mostly up to 40 µM; viability: at the top concentration

SMILES	viability
CCOC(=O)c1c(CN(C)C)oc2cc(CN(C)C)c(O)c(CSc3ccccc3)c12	93% (inactive)
CN(C)c1cccc2c(C=C(C#N)C#N)ccc(N(C)C)c12	93.7% (inactive)
COc1ccc(N2CCN(CCCN)CC2)cc1	87.2% (inactive)
Cc1ccc(N2C(=O)C(CC(=O)Nc3cccc(F)c3)N(C3CC3)C2=O)cc1 (stereo not given)	94.6% (inactive)
CC(c1ccccn1)N(CCN(C)C)C(=S)Nc1cccc(F)c1 (stereo not given)	99.1% (inactive)
